The results in this text go back to PubChem BioAssay (NCI).

The panel holds about 83,000 compounds, 20% with a hit somewhere; the sample as a whole holds those more often.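 The test compound was applied at a single concentration to cells in 96-well plates for 48 hours, and percent growth was recorded.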 The source made the active and inactive calls. How the source made its calls: active means growth percent below 10; inactive means the rest.

The experiment relates to MDA-MB-468 breast. Nature of the experiment: NCI-60 one-dose screen, 48 h (100 = growth as untreated, 0 = no growth, -100 = all killed). The note with it: 10 µM unless noted.
Turning to `CC(=O)c1ccc(NS(=O)(=O)c2ccc([N+](=O)[O-])cc2)cc1`, the growth was 98.9% (inactive).

On to `COc1cc(-c2nc3ccc(C)cc3[nH]2)ccc1OCc1nnc(-c2ccc(CC(C)C)cc2)o1`, for which the growth was 116% (inactive).

With `CN(C)Cc1ccccn1`, the growth was 105% (inactive).

In the case of `COc1ccc(S(=O)(=O)NCCNc2nccc(-c3c(-c4cccc(F)c4)nc4sccn34)n2)cc1`, the growth is 23.3% (inactive).

As for `CC1=N[C@@H]2CN(C(=O)OC(C)(C)C)C[C@@H]2n2c1cc1ccccc1c2=O`, the growth is 111% (inactive).

Consider `O=C(CCCCCCN1CC(=O)N2[C@@H](C3CC3)c3[nH]c4ccccc4c3C[C@H]2C1=O)NO`, for which the growth is 64.6% (inactive).

As for `N#C/C(=C\c1ccc(C#N)cc1)C(=O)c1ccccc1`, the growth was 95.7% (inactive).

In the case of `Cc1cc(O)c(C2=NN(c3ccc(S(N)(=O)=O)cc3)C(c3ccccc3O)C2)cc1Cl` (centres undefined), the growth was 17.2% (inactive).

As to `Cn1cc(-c2csc(-c3c[nH]c4ccc(Br)cc34)n2)c2cnccc21`, the growth was -70.5% (active).

In the case of `c1nc(SC2=NCCN2)c2[nH]cnc2n1`, the growth was 14.7% (inactive).

`COc1cnc2c(c1)C(=O)c1c-2n(CCCN2CCC(O)CC2)c(=O)c2cc(F)ccc12`: the growth was -57.2% (active).

For the compound `c1ccc(Cn2cc3c(c2)-c2nc(Nc4ccccc4)ncc2CC3)cc1`, the growth was 115% [100 µM] (inactive).

With `CCn1c(SCC(=O)Nc2cccc(C(=O)/C=C/c3ccccc3Cl)c2)nc2ccccc2c1=O`, the growth is 76.7% (inactive).

`COCC(=O)NC/C=C/c1ccc2ncnc(Nc3ccc(Oc4ccc(C)nc4)c(C)c3)c2c1`: the growth is 28.4% (inactive).

Regarding `CC1C(C)N(C(=O)CCl)c2ccccc2N1C(=O)CCl` (centres undefined), the growth was -69% (active).

In the case of `CCc1ccc(OC(=O)CCl)cc1`, the growth is 116% (inactive).

Consider `COc1nccnn1`, for which the growth is 82.9% (inactive).

Consider `COc1ccc2c(C3=C(c4cn(C)c5ccccc45)C(=O)NC3=O)coc2c1`, for which the growth was 30.5% (inactive).

On to `CN=C1C=C/C(=N/N=c2/ccn(O)cc2C)C=C1C`, for which the growth was 83.1% (inactive).

With `CC[C@H]1OC(=O)[C@H](C)[C@@H](O[C@H]2C[C@@](C)(OC)[C@@H](O)[C@H](C)O2)[C@H](C)[C@@H](O[C@@H]2O[C@H](C)C[C@H](N(C)C)[C@H]2O)[C@](C)(OC)C/C(C)=C2/O[C@@]1(C)C=C2C`, the growth is -73.7% (active).

With `O=C(Nc1ccc(OS(=O)(=O)c2ccccc2)cc1)C1CCCCC1`, the growth was 103% (inactive).

In the case of `COc1ccc(C2=Cc3ccc(OC(C)=O)cc3OC2)cc1`, the growth was 67.4% (inactive).

For the compound `COc1cc(CCCO)c(OC)c(OC)c1OC`, the growth was 104% (inactive).

Consider `Cn1c(=O)c2c(nc(Br)n2CCC(=O)Nc2ccc(F)cc2)n(C)c1=O`, for which the growth was 113% (inactive).
